# This is a sample that favours compounds with a hit; in the whole collection about 2.3% have one here.
# CHO-K1 Ca PAM: nonselective activator or artifact in parental CHO-K1 calcium assay. activation, % at 3 µM. ATP EC20, Fluo-8 calcium fluorescence; 0% at ATP EC20, 100% at ATP max. 0.02% of 360,000 active;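 active means activation above the run cutoff, the mean activation of all test compounds plus 3 SD, cut at about 40% in these data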;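 further: peak over basal fluorescence ratio in a 140 s read after ATP addition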
# CHRM1 agonist: human M1 muscarinic receptor agonism; activation, % at 3 µM; AID 588814; 0.33% of 360,000 active; CHO-K1 hM1, Fluo-8 calcium fluorescence, agonist mode; 0% DMSO, 100% acetylcholine EC100; P11229;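 active means activation above the run's mean compound activation plus 3 SD, cut at about 16% in these data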;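 further: peak over basal fluorescence ratio within a 140 s kinetic read after compound addition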
# Target sequence (P11229 whole entry, looked up): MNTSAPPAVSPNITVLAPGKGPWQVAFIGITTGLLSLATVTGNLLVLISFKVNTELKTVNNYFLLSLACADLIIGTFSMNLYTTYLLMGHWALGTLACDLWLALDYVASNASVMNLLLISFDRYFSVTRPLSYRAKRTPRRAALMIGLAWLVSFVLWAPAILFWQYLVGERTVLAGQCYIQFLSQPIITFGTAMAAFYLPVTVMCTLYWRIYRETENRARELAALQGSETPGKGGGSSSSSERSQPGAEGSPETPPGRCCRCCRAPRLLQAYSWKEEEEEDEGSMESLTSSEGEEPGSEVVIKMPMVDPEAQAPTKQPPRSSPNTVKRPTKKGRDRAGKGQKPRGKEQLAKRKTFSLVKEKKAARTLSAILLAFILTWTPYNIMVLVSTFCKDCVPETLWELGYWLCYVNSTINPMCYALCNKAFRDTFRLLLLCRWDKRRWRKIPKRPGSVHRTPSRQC
# CHO-K1 Ca antag: counter-screen for M1 antagonists: effect in parental CHO-K1 cells; ATP-induced calcium, Fluo-8 fluorescence; inhibition, % at 3 µM; 0.6% of 360,000 active;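 active means inhibition above a per-plate cutoff, the plate's mean sample inhibition plus 3 SD, cut at about 24% in these data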;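 further: 0% = DMSO plus EC80 ATP and 100% = DMSO alone without ATP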
# M1 PAM: potentiates human M1 receptor response to acetylcholine | P11229 | CHO-K1 hM1, Fluo-8 calcium fluorescence, ACh EC20; 0% = ACh EC20, 100% = maximal ACh | activation, % at 3 µM | 0.088% of 360,000 active; in the data active means activation above about 19%, passing the limit was not always enough
# CHO-K1 Ca ag: nonselective activator or artifact in parental CHO-K1 cells; Fluo-8 calcium fluorescence; scaled to maximal ATP response, vehicle zero; 0.48% of 360,000 active; activation, % at 3 µM; in the data active means activation above about 15%;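 further: untransfected CHO-K1 host cells lacking M1 receptor as counterscreen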
# CHRM1 antagonist: human CHRM1 antagonism; inhibition, % at 3 µM; 1.3% of 360,000 active; CHO-K1 hM1, Fluo-8 calcium fluorescence, ACh EC80 antagonist; AID 588852;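 active means percent inhibition above its own plate's cutoff, namely the mean of that plate's compound wells plus 3 SD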;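 further: peak over basal fluorescence ratio during 140 s after agonist addition; 0% = ACh EC80 plus DMSO and 100% = DMSO alone without agonist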
# Numbers without * were called inactive.
SMILES,CHO-K1 Ca PAM,CHRM1 agonist,CHO-K1 Ca antag,M1 PAM,CHO-K1 Ca ag,CHRM1 antagonist
CCOC(=O)c1ccc(NC(=O)N2CCN(c3ccccn3)CC2)cc1,-5,-3,12,8,2,0
Cc1ccc(NC(Cc2cc(C)no2)c2ccccc2)cc1 (centres undefined),46*,3,-17,8,14,-1
COc1ccc(C)cc1N(CC(=O)Nc1ccc(S(=O)(=O)N2CCCC2)cc1)S(C)(=O)=O,-5,-6,2,3,1,2
CCN(CC1CCCO1)C(=O)CCc1nnc(CCc2ccc(OC)cc2)o1 (centres undefined),5,-1,-6,12,0,-24
O=C(CCN1CCN(c2ccc([N+](=O)[O-])cc2)CC1)c1ccc(Cl)cc1,-9,-4,17,-19,10,38*
CC(=O)Nc1ccc(CN(C)CC2CCCN(CCc3cccc(C(F)(F)F)c3)C2)cc1 (centres undefined),15,-8,-11,-29,0,52*
CCOc1ccc(CCNC(=O)CSc2nnnn2C)cc1OCC,15,-7,1,3,16*,2
CCCCSCCCNC(=O)c1ccc2c(c1)N(CC)C(=O)c1ccccc1S2=O (centres undefined),4,-10,-14,1,-1,-12
Cc1ccc(NC(=S)NC2CCSc3ccccc32)cc1 (centres undefined),-9,-12,-1,-36,7,79*
CCN=C1SC(C(=O)Nc2cccc(C)c2)CC(=O)N1CC (centres undefined),5,3,15,-10,4,33*
CNC(=O)CSc1nnnn1CCCOC,17,-3,-11,0,1,43*
Cc1cc(C)[n+](-c2ccc(C(C)C)cc2)c2[nH]c(=O)[nH]c(=O)c12,21,-10,2,-22,5,55*
O=C(CCC(=O)N1CCN(c2ccc(F)cc2)CC1)N1CCN(c2ccc(F)cc2)CC1,8,-1,-5,1,7,-8
COc1ccc(S(=O)(=O)Nc2ccc(-n3cccc3)cc2)cc1,15,-7,-2,9,1,-11
O=C(c1cccc(NS(=O)(=O)c2ccc(F)c(F)c2)c1)N1CCCCC1,3,-1,-2,2,1,-7
Cc1ccc(C(=O)/C=C/c2cn(CC(O)CN3CCOCC3)c3ccccc23)cc1 (centres undefined),20,-6,1,6,16*,2
COc1ccc(NC2=NCC(=O)N2Cc2cccs2)cc1,21,0,-13,9,0,-12
COCCn1nnnc1C(c1cccc(OC)c1OC)N1CCN(C2CCCCC2)CC1 (centres undefined),14,-2,-4,24*,0,-81
O=C(CS(=O)CC(=O)N(CC(=O)NC1CCCC1)C1CCCC1)Nc1ccc(F)cc1 (centres undefined),-5,-4,5,28*,2,12
O=C(N/N=C/c1cc(Cl)cc(Cl)c1O)c1ccncc1,2,13,-3,2,15*,-1
COc1ccc(C)cc1Nc1n[n+](-c2ccccc2)c(-c2cc(OC)c(OC)cc2Br)s1,4,-7,-16,6,0,-10
Cc1c(C(=O)C(=O)NCc2cccs2)c2ccccc2n1C,-4,-6,-8,6,2,-8
Cc1coc2cc3oc(=O)c(CCC(=O)NC4CC4)c(C)c3cc12,-16,2,28*,-21,11,31*
Cc1oc(-c2cccc3ccccc23)nc1CN1CCN(c2ncnc3ccccc23)CC1,11,-10,-2,-9,23*,7
COc1ccc(NC(=O)c2ccc(COc3ccccc3)o2)c(OC)c1,42*,-2,-14,-3,2,-15
SMILES,CHO-K1 Ca PAM,CHRM1 agonist,CHO-K1 Ca antag,M1 PAM,CHO-K1 Ca ag,CHRM1 antagonist
Cc1cc(C)n(CC(=O)NNC(=O)C2CC(=O)N(Cc3ccccc3Cl)C2)n1 (centres undefined),10,-2,-12,8,0,-10
CCc1nnc(NC(=O)C2CCCN2C(=O)Nc2ccccc2)s1 (centres undefined),14,-6,-1,12,20*,-13
CSc1nc(Oc2ccc(F)cc2F)cc(C(F)(F)F)n1,0,2,26*,17,0,-12
O=C1N(c2ccccc2)C[C@@H]2C[C@@H](c3cccc4c3OCO4)N3CCC[C@@]123,4,-12,-8,-30,1,49*
CN1CC=C2C(C#N)=C(N)C(C#N)(C#N)C(CCc3ccccc3)C2C1 (centres undefined),22,-1,-4,-4,2,-2
COc1cccc2sc(Nc3nnc(-c4ccccc4Cl)o3)nc12,-9,1,29*,1,0,-4

# Source: PubChem BioAssay
